The source of these data is article PMC4336329 (PLoS ONE, 2015).

Among all 310,000 compounds or so, about 14,000 (4.5%) showed an effect of 50% or more. Effects have a minus sign here. Shown is part of a subset that was picked to be rich in strong results.
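Note: peak tail current of the secondary pulse compared with the same well before compound.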

Chain of human ether-à-go-go-related gene (hERG) potassium channel (Q12809 whole entry, looked up): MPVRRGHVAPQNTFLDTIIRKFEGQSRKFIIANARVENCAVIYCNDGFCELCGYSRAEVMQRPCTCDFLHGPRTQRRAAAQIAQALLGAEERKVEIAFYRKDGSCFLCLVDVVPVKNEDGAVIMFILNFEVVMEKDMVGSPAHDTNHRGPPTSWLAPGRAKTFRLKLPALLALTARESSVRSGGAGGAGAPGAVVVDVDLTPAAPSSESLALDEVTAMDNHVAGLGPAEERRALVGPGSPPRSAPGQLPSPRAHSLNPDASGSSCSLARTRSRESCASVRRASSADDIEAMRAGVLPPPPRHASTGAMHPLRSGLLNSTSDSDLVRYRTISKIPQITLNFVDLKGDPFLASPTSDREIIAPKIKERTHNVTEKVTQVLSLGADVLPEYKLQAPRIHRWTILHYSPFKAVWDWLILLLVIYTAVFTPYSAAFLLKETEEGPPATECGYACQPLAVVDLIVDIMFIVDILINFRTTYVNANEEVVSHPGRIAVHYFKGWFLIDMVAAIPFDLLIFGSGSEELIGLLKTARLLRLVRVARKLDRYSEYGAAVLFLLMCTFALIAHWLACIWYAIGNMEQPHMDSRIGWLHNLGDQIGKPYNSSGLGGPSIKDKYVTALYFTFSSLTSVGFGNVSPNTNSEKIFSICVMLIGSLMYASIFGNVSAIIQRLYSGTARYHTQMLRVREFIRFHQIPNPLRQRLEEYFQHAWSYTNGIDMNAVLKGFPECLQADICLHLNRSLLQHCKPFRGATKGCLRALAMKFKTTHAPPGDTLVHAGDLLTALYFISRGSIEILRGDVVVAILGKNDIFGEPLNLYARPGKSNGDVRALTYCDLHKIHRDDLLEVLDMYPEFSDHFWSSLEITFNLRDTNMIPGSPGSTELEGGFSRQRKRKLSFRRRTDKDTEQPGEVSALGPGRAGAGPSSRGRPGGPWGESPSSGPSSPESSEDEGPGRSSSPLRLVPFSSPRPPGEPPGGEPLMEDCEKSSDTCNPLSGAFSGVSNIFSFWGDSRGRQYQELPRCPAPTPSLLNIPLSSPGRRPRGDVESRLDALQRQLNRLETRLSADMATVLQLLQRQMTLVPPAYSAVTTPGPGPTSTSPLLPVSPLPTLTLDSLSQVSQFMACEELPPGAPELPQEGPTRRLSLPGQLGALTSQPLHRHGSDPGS

This assay has as its target human ether-à-go-go-related gene (hERG) potassium channel (human, UniProt Q12809). Kind of assay: primary screen, population patch clamp on CHO cells stably expressing hERG; higher = less effect of the substance.
With `O=C(CCN1C(=O)c2ccccc2C1=O)N1CCC(c2ccccc2)C1` (stereo not drawn), the “hERG current change (%, negative = inhibition) at 10uM” value was found to be -43%.

`CCOc1ccc(CNc2ccc(S(N)(=O)=O)cc2)cc1`: the “hERG current change (%, negative = inhibition) at 10uM” value was -6.78%.

Take `CCN(c1ccccc1)S(=O)(=O)c1cccc(C(=O)NCC(c2cccs2)N2CCOCC2)c1` (stereo not drawn): the “hERG current change (%, negative = inhibition) at 10uM” value is recorded as -18.7%.

Consider `COc1ccc(/C=C(\NC(=O)c2ccc(C)cc2)C(=O)NCCN2CCOCC2)cc1`, for which the “hERG current change (%, negative = inhibition) at 10uM” value is given as -64.6%.

Take `CCN(CC)CCn1c(NCc2ccc(OC)cc2)nc2ccccc21`: the “hERG current change (%, negative = inhibition) at 10uM” value is on record as -65.5%.

Turning to `Cc1ccc(C(O)Cn2nc(C)cc2C)cc1` (stereo not drawn), the “hERG current change (%, negative = inhibition) at 10uM” value was 13.7%.

Take `CC(C)Oc1ccc(C(=O)Nc2ccc(N3CCCCC3)cc2)cc1`: the “hERG current change (%, negative = inhibition) at 10uM” value is listed as -2.32%.

On to `O=C(CN1CCN(S(=O)(=O)c2cc(Cl)ccc2Cl)CC1)Nc1ccc2c(c1)OCCO2`, for which the “hERG current change (%, negative = inhibition) at 10uM” value came out at -23.2%.

For the molecule `Cc1c(NC(=O)c2ccc(F)cc2)c(=O)n(-c2ccccc2)n1C`, the “hERG current change (%, negative = inhibition) at 10uM” value is given as 11.2%.

For `COc1cccc(NC(=O)CN2CCN(CC(=O)Nc3ccccc3Cl)CC2)c1`, the “hERG current change (%, negative = inhibition) at 10uM” value is listed as -61%.

Consider `COC(=O)C1=C(C(=O)OC)[C@@H]2N(C)c3ccccc3[C@@]23C[C@@H](C(=O)OC)N(C(=O)COCc2ccccc2)C3=N1`, for which the “hERG current change (%, negative = inhibition) at 10uM” value is -9.16%.

Take `COc1ccc(OC)c(CNC(=O)C(C)n2nc(C)c3c(C)n(-c4ccccc4)nc3c2=O)c1` (stereo not drawn): the “hERG current change (%, negative = inhibition) at 10uM” value is -7.41%.

`O=C1Nc2ccc(Br)cc2/C1=C/C(=O)c1ccc2c(c1)OCO2`: the “hERG current change (%, negative = inhibition) at 10uM” value worked out at 9.53%.

With `CC(C)CCOc1ccc(NC(=O)C2OC3OC(C)(C)OC3C3OC(C)(C)OC23)cc1` (stereo not drawn), the “hERG current change (%, negative = inhibition) at 10uM” value is listed as 20.5%.

For `CCC(CC)C(=O)Nc1c(C(=O)N2CCN(c3ccccc3)CC2)oc2ccccc12`, the “hERG current change (%, negative = inhibition) at 10uM” value is reported as 3.17%.

Regarding `Clc1ccc(-n2nnnc2-c2cnc3ccc(Cl)cc3c2-c2ccccc2)cc1`, the “hERG current change (%, negative = inhibition) at 10uM” value was found to be 5.46%.

On to `CCOc1cc(C=O)cc(Br)c1OCC(=O)NCCc1ccccc1`, for which the “hERG current change (%, negative = inhibition) at 10uM” value was -81.7%.

`Fc1ccc(-c2cc(-c3nnc4n3CCCCC4)c3ccccc3n2)cc1`: the “hERG current change (%, negative = inhibition) at 10uM” value is on record as -63.5%.

`CNC(=O)Oc1ccc2c(c1)C(=O)c1ccccc1CO2`: the “hERG current change (%, negative = inhibition) at 10uM” value is listed as 6.76%.

With `Cl.c1ccc(CSCc2cn3ccccc3n2)cc1`, the “hERG current change (%, negative = inhibition) at 10uM” value is given as 2.98%.

For `Cc1ccccc1Nc1nc(N2CCOCC2)nc(N2CCOCC2)n1.Cl`, the “hERG current change (%, negative = inhibition) at 10uM” value is given as 14%.

With `CCC(CC)C(=O)N1N=C(c2ccc(NS(C)(=O)=O)cc2)CC1c1ccc(C)cc1` (stereo not drawn), the “hERG current change (%, negative = inhibition) at 10uM” value was found to be -7.85%.

As for `CCCN1CNC(=S)N(CC2CCCO2)C1` (stereo not drawn), the “hERG current change (%, negative = inhibition) at 10uM” value is 5.19%.

Turning to `CC1CCN(S(=O)(=O)c2ccc3c4c2CC(=O)N4CC(C)S3)CC1` (stereo not drawn), the “hERG current change (%, negative = inhibition) at 10uM” value was 7.22%.

Consider `COc1cc(C(=O)NC2CCN(Cc3nnnn3Cc3cccs3)CC2)cc(OC)c1OC`, for which the “hERG current change (%, negative = inhibition) at 10uM” value is recorded as -5.59%.

In the case of `C=CCn1c(=O)c2ccccc2n2c(SCc3nc4ccccc4s3)nnc12`, the “hERG current change (%, negative = inhibition) at 10uM” value is given as -34.4%.

With `CCOC(=O)C1CCCCN1S(=O)(=O)c1cc2c(cc1C)NC(=O)CO2` (stereo not drawn), the “hERG current change (%, negative = inhibition) at 10uM” value is -19.8%.

Take `O=C(N/N=C/c1ccco1)c1cc([N+](=O)[O-])cc([N+](=O)[O-])c1`: the “hERG current change (%, negative = inhibition) at 10uM” value is 6.85%.

Consider `Cc1ccc2occ(CN3CCN(Cc4ccccc4)CC3)c(=O)c2c1`, for which the “hERG current change (%, negative = inhibition) at 10uM” value is -45.9%.

Consider `CC12CC3CC(C)(C1)CC(C(=O)NCc1ccncc1)(C3)C2`, for which the “hERG current change (%, negative = inhibition) at 10uM” value is 9.2%.

For `FC(F)(F)c1cccc(N2CCN(c3ccc4nnc(-c5ccccc5)n4n3)CC2)c1`, the “hERG current change (%, negative = inhibition) at 10uM” value is listed as -4.4%.

On to `CCC(C)NC(=O)CSC1=Nc2ccccc2C2=NC(CC(=O)NCc3ccccc3)C(=O)N12` (stereo not drawn), for which the “hERG current change (%, negative = inhibition) at 10uM” value was -0.668%.

`CCC(=NCCc1ccccc1)c1c(O)[nH]c(=O)[nH]c1=O`: the “hERG current change (%, negative = inhibition) at 10uM” value is listed as 10.1%.

Consider `CCN(CC(=O)Nc1ccc(NC(C)=O)cc1)C(=O)/C=C/c1cn(-c2ccccc2)nc1-c1ccc(F)cc1`, for which the “hERG current change (%, negative = inhibition) at 10uM” value was 5.58%.

In the case of `Cc1cc(NC(=O)C23CC4CC(CC(C4)C2)C3)n[nH]1`, the “hERG current change (%, negative = inhibition) at 10uM” value is -0.917%.

Take `NC(=O)c1ccccc1NC(=O)Nc1cccc(Cl)c1`: the “hERG current change (%, negative = inhibition) at 10uM” value is -8.62%.

As for `COC(=O)C1=C(c2ccc(F)cc2OCc2ccccc2)C[C@@H]2CC[C@H]1N2C(=O)NCc1ccc(OC)c(OC)c1`, the “hERG current change (%, negative = inhibition) at 10uM” value came to -2.13%.

Take `CCn1c(=N)n(CC(O)c2cccs2)c2ccccc21.Cl` (stereo not drawn): the “hERG current change (%, negative = inhibition) at 10uM” value is listed as -60.4%.

`Cc1ccc(-n2c(=O)[nH]c3c(C(N)=O)nc(CC(C)C)nc32)cc1`: the “hERG current change (%, negative = inhibition) at 10uM” value is recorded as 4.8%.

For the molecule `O=C(c1ccco1)N1N=C(c2ccc(Cl)cc2)CC1c1ccco1` (stereo not drawn), the “hERG current change (%, negative = inhibition) at 10uM” value was 15%.

Turning to `CCc1cccc(NC(=O)CCc2c(C)nn(-c3ccc(N4CCCCC4)nn3)c2C)c1`, the “hERG current change (%, negative = inhibition) at 10uM” value is on record as -19%.

For the molecule `O=C(Cc1cn(-c2ccccc2)nc1-c1ccccc1)N1CCCCC1`, the “hERG current change (%, negative = inhibition) at 10uM” value is given as -18.3%.

Take `CCOC(=O)N1CCN(S(=O)(=O)c2ccc(C(=O)N(CCN(C)C)c3nc4ccc(CC)cc4s3)cc2)CC1.Cl`: the “hERG current change (%, negative = inhibition) at 10uM” value is reported as -51.9%.

`Cl.Fc1ccc2c(c1)nnn2C1CCN(Cc2nnnn2CCc2ccccc2)CC1`: the “hERG current change (%, negative = inhibition) at 10uM” value is on record as -61.3%.

Take `COc1ccccc1CNC(=O)CC(C)c1ccccc1` (stereo not drawn): the “hERG current change (%, negative = inhibition) at 10uM” value is reported as 4.63%.

In the case of `O=C(CN1CCN(Cc2ccccc2Cl)CC1)N/N=C/c1ccco1`, the “hERG current change (%, negative = inhibition) at 10uM” value is -21.8%.

Turning to `CCOc1ccc(Nc2nc3c(c(=O)[nH]2)CCCC3)cc1`, the “hERG current change (%, negative = inhibition) at 10uM” value is on record as -3.98%.

Take `CC(C)c1csc(CN2CCCC(CCC(=O)NCc3ccccc3F)C2)n1` (stereo not drawn): the “hERG current change (%, negative = inhibition) at 10uM” value is recorded as -34.3%.

As to `CC(C)c1ccc(CNc2c([N+](=O)[O-])c(=O)oc3ccccc23)cc1`, the “hERG current change (%, negative = inhibition) at 10uM” value is on record as 14.2%.

With `Cc1cccc(Nc2nnc(SCC(=O)NCc3cccs3)s2)c1`, the “hERG current change (%, negative = inhibition) at 10uM” value was 21.9%.

For the molecule `Cc1cc(C(=O)CN2C(=O)CN(C)C2=O)c(C)n1-c1cccc(S(=O)(=O)N2CCOCC2)c1`, the “hERG current change (%, negative = inhibition) at 10uM” value is -49.8%.

Turning to `CC(C)CN(CCCNC(=O)CN1C(=O)COc2ccc(S(=O)(=O)N3CCOCC3)cc21)CC(C)C`, the “hERG current change (%, negative = inhibition) at 10uM” value is given as 6.18%.

Turning to `CN(C)CCNC(=O)c1ccc2c(=O)n(Cc3ccc(Cl)cc3)c(=S)[nH]c2c1`, the “hERG current change (%, negative = inhibition) at 10uM” value is listed as -27.8%.

On to `O=S(=O)(/C=C/c1cccc(Br)c1)N1CCOCC1`, for which the “hERG current change (%, negative = inhibition) at 10uM” value was -6.85%.

With `O=[N+]([O-])c1ccc(CSc2nnc3ccccn23)cc1`, the “hERG current change (%, negative = inhibition) at 10uM” value was -57.2%.

With `Cc1ccc(C(=O)N/C(=C\c2ccc(Cl)cc2)C(=O)NCCN2CCOCC2)cc1`, the “hERG current change (%, negative = inhibition) at 10uM” value is given as -75.1%.

As to `CCC(CC)c1nnc(NC(=O)c2cccnc2SC)s1`, the “hERG current change (%, negative = inhibition) at 10uM” value is listed as 15.4%.

Turning to `CC(=O)c1cccc(S(=O)(=O)N2CCC(n3nnc4cc(F)ccc43)CC2)c1`, the “hERG current change (%, negative = inhibition) at 10uM” value is -63.7%.

Regarding `O=c1[nH][nH]c(-c2ccccc2)c1C=Nc1cccc(Cl)c1`, the “hERG current change (%, negative = inhibition) at 10uM” value was 5.35%.

On to `Cc1cccc(OCc2n(CC(=O)OC3CC(C)CCC3C(C)C)c3ccccc3[n+]2C)c1.[Cl-]` (stereo not drawn), for which the “hERG current change (%, negative = inhibition) at 10uM” value is given as -75%.
